A short description of assay [1]: HepG2 liver cancer cell viability effects, profiling panel, resazurin fluorescence, 24 h, PK04 Diversity Set (AID 1172). Note: test concentration not given here. As to conditions: higher = more signal. (In general: Alamar Blue is a resazurin reagent that responds to reducing activity.)
Assay [2] in a line: basal S. cerevisiae growth modulation, no modifier, primary screen, OD600, strain BY4716, 24 h, basal condition (AID 1173). As to conditions: OD600, 24 h, higher = more signal, called active from +8 up or from −8 down.
Assay [3] is described as follows: MM1S myeloma cell viability, profiling panel, resazurin fluorescence, basal, 24 h, PK04 Diversity Set (AID 1174).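 Note: MM1S multiple myeloma cell line; test concentration not given here.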 As to conditions: higher = more signal, called active from +8 up or from −8 down.
The target of assay [4] is Dihydroorotate dehydrogenase (quinone), mitochondrial (Plasmodium falciparum (isolate 3D7)) (UniProt Q08210). Put plainly: PfDHODH enzyme inhibitors, primary screen, biochemical, C-terminal His tag, absorbance 600 nm (AID 1175).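 Note: recombinant parasite enzyme with a five histidine tag at its C terminus; test concentration not given here.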 As to conditions: DCIP absorbance 600 nm, higher = more signal, called active from +8 up or from −8 down.
Dihydroorotate dehydrogenase (quinone), mitochondrial (Plasmodium falciparum (isolate 3D7)), sequence (Q08210 whole entry, looked up): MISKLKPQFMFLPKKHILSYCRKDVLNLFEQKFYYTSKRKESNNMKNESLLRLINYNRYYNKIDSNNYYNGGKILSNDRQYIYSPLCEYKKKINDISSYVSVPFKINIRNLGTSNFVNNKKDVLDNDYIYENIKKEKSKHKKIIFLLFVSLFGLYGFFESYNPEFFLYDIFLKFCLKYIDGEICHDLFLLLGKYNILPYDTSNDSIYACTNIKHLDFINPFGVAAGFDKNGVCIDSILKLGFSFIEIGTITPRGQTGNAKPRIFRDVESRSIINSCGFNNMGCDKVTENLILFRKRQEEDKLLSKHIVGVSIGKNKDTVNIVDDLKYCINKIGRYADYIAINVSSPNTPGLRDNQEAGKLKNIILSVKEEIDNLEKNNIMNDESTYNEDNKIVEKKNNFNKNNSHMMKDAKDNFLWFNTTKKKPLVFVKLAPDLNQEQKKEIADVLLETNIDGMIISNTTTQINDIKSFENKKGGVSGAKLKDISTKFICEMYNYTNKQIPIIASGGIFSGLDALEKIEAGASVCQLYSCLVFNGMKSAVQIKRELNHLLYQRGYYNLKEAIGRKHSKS
A short description of assay [5]: P. aeruginosa biofilm formation inhibitors, primary screen, strain PAO1, LB-PBS medium, absorbance 600 nm (AID 1176). Note: test concentration not given here. As to conditions: P. aeruginosa PAO1 growth/biofilm, A600, 12 h; higher = more signal.
Assay [6] in a line: S. cerevisiae RM11-1a growth modifiers, primary screen, strain RM11-1a, OD600, basal, 24 h (AID 1177).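 Note: cultures grown under basal conditions with no added stressor; test concentration not given here.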 As to conditions: OD600, 24 h, higher = more signal, called active from +8 up or from −8 down.
The nature of assay [7]: E. coli acrAB mutant growth effects, primary screen, E. coli filamentation inducers, strain DRC39, OD650, 24 h (AID 1178).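 Note: growth measured as culture turbidity by optical density at 650 nm; test concentration not given here.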 As to conditions: higher = more signal, called active from +8 up or from −8 down.
Assay [8] in a line: E. coli acrAB mutant growth effects, primary screen, E. coli filamentation inducers, strain DRC39, OD650, 48 h (AID 1179).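 Note: screen aims at cell division blockers that make cells filament.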 Conditions: E. coli DRC39 delta-acrAB growth, higher = more signal, called active from +8 up or from −8 down.
Assay [9] can be described thus: RPMI8226 myeloma cell viability, profiling panel, resazurin fluorescence, basal, 24 h, PK04 Diversity Set (AID 1180).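 Note: RPMI8826 multiple myeloma cell line at 5000 cells per well; test concentration not given here.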 Conditions: higher = more signal.
The target in assay [10] is E3 ubiquitin-protein ligase XIAP (Homo sapiens) (UniProt P98170). The experiment in a line: XIAP binders, primary screen, biophysical, small-molecule microarray, fluorescence 635 nm (AID 1181).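 Note: score merges 667 nm emission and signal to noise over triplicate slides.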 Conditions: small-molecule microarray binding, higher = more signal.
E3 ubiquitin-protein ligase XIAP (Homo sapiens), sequence (P98170 whole entry, looked up): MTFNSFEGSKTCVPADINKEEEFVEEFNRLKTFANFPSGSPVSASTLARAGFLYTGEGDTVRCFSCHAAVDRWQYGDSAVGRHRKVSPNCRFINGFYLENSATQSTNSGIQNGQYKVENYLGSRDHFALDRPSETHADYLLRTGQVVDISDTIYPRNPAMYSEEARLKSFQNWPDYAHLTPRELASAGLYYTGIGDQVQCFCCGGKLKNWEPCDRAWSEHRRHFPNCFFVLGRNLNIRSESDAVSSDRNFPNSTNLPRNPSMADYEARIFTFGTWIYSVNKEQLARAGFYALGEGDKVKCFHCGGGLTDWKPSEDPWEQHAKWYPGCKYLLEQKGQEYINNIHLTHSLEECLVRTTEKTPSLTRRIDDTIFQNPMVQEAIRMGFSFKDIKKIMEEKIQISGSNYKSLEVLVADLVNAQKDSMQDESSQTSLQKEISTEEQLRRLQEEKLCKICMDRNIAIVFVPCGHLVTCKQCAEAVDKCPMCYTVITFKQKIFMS

Active and inactive are the calls of the source. Unless noted, the rule behind the calls is not given here.

For `CC1CC/C=C\[C@H]2OC34C=CCN(c5ccc6ccccc6c5)C(=O)[C@H]3N(CCO)C(=O)[C@@H]4C2C(=O)O1` (stereo not given in full), the z-score is -0.854 in [1]; -0.635 (inactive) in assay [2]; -1.03 (inactive) in assay [3]; 0.826 (inactive) in assay [5]; -0.471 (inactive) in assay [6]; -0.726 (inactive) in [7]. Moreover, the z-score was -0.867 (inactive) in [8] and 0.0886 in assay [9]. For the same compound, the composite z-score in [4] was -0.509 (inactive); in assay [10] it was 0.0728.

With `COc1ccc(CCNC(=O)[C@@]2(c3ccc([N+](=O)[O-])cc3)CC(=O)N(CC34CC5CC(CC(C5)C3)C4)[C@@H]2c2ccc(CO)cc2I)cc1`, the z-score in assay [1] is -1.49; in [2], 0.0097 (inactive); in assay [3], -1.81 (inactive); in assay [5] it was 1.8 (inactive); in [6] it was 0.437 (inactive); in assay [7] it was 0.0777 (inactive). The z-score in assay [8] is 0.223 (inactive); in assay [9], -1.79. The figures for the composite z-score in assay [4] and in assay [10] were 0.387 (inactive) and -0.195, respectively.

With `COc1ccccc1CN1C(=O)c2ccccc2[C@@H](C(=O)NCc2ccccc2)[C@@H]1c1ccc(CO)cc1`, the z-score is -0.678 in [1]; 0.0688 (inactive) in assay [2]; 0.122 (inactive) in assay [3]; -0.0528 (inactive) in [5]; -0.0226 (inactive) in assay [6]; -0.236 (inactive) in assay [7]. The z-score in [8] was -0.36 (inactive); in [9] it was 0.427. Also, the composite z-score in assay [4] is 0.942 (inactive); in [10], -0.193.

Consider `COc1ccccc1CN1C(=O)c2ccccc2[C@@]2(Cc3ccccc3N(CCCN(C)C)C2=O)[C@@H]1c1ccc(CO)cc1`, for which the z-score in [1] is -0.434; in assay [2] it was 0.259 (inactive); in [3], 1.17 (inactive); in assay [5] it was 0.282 (inactive); in assay [6] it was -0.746 (inactive); in assay [7] it was 1.28 (inactive). The z-score in [8] is 0.468 (inactive); in assay [9], 0.723. Moreover, the values for the composite z-score in assay [4] and in assay [10] were -19.5 (active) and -0.113, respectively.

Take `CN1C(=O)C2C=CC(C(O)C=Cc3ccc([N+](=O)[O-])cc3)N(Nc3ccccc3)C2C1=O` (stereo not given): the z-score was -0.891 in assay [1]; -4.48 (inactive) in [2]; -1.55 (inactive) in assay [3]; 1.41 (inactive) in assay [5]; -0.709 (inactive) in assay [6]; -0.377 (inactive) in [7]. The z-score in assay [8] is -0.668 (inactive); in [9], -1.45. Moreover, the composite z-score in assay [4] is -1.01 (inactive); in assay [10], 0.376.

As to `COCCOC(=O)N1C(=O)[C@@]2(c3cc(C#CC4(O)CCCCCC4)ccc31)[C@H](c1ccccc1OCCO)N1[C@H](c3ccccc3)[C@H](c3ccccc3)OC(=O)[C@H]1[C@@H]2C(=O)N1CCc2cc(OC)c(OC)cc2C1`, the z-score in assay [1] was 0.598; in assay [2] it was 2.06 (inactive); in assay [3] it was -0.9 (inactive); in [5], 2.26 (inactive); in [6], 3.05 (inactive); in assay [7], -0.404 (inactive). For the same compound, the z-score in assay [8] was -0.405 (inactive); in assay [9] it was -0.203. Also, the composite z-score in [4] was 0.445 (inactive); in assay [10], -0.127.

For `CC(C)[Si](C#C[Si](C(C)C)(C(C)C)C(C)C)(O[C@H](C)c1cn(Cc2ccccc2)nn1)C(C)C`, the z-score in assay [1] is 0.0403; in [2], 0.745 (inactive); in [3] it was 1.74 (inactive); in assay [5], 0.419 (inactive); in assay [6], -0.0006 (inactive); in assay [7], -0.118 (inactive). Further, the z-score in assay [8] is 0.164 (inactive); in assay [9], 0.776. The composite z-score in assay [4] is -0.348 (inactive); in assay [10], 0.013.

Consider `C=C(/C(=C/C[C@H](OC(C)=O)c1ccc(OCCO)cc1)c1cc(C(=O)OC)ccc1OC)C(C)C`, for which the z-score was 1.5 in [1]; -0.962 (inactive) in [2]; 0.012 (inactive) in [3]; 0.613 (inactive) in assay [5]; -0.0571 (inactive) in assay [6]; 0.483 (inactive) in [7]. Besides, the figures for the z-score in assay [8] and in assay [9] were 0.232 (inactive) and 0.0628, respectively. The composite z-score is -0.858 (inactive) in [4] and -0.307 in assay [10].

On to `C#CCOc1ccc(C[C@@H](C(=O)OC)N(CC#C)[C@@H](/C=C/C2CC2)[C@H](O)Cc2ccccc2)cc1`, for which the z-score in [1] was 0.288; in [2] it was 1.03 (inactive); in assay [3], 0.232 (inactive); in assay [5] it was -0.271 (inactive); in [6] it was 1.45 (inactive); in [7] it was -0.741 (inactive). Further, the figures for the z-score in [8] and in [9] were -0.528 (inactive) and 0.318, respectively. In addition, the composite z-score in assay [4] is 0.567 (inactive); in [10], 0.157.

In the case of `O=C1C2C=CC(C(O)COCc3ccccc3)N(Nc3ccc([N+](=O)[O-])cc3)C2C(=O)N1c1ccccc1` (stereo not given), the z-score is 0.0505 in assay [1]; 0.858 (inactive) in [2]; 0.391 (inactive) in [3]; 0.589 (inactive) in assay [5]; 0.498 (inactive) in assay [6]; 0.24 (inactive) in [7]. Besides, the z-score in [8] is 0.613 (inactive); in [9] it was 0.948. In addition, the figures for the composite z-score in assay [4] and in assay [10] were -0.262 (inactive) and 0.0604, respectively.

Consider `CCOC(=O)C1=CC[C@H]2C(=O)N(c3ccccc3)C(=O)[C@@H]12`, for which the z-score in assay [1] is 0.119; in assay [2], 0.206 (inactive); in assay [3], -0.811 (inactive); in assay [5] it was -0.417 (inactive); in assay [6], -0.337 (inactive); in [7], -0.809 (inactive). Besides, the z-score in assay [8] was -1.17 (inactive); in [9], -0.0357. Besides, the composite z-score is 0.494 (inactive) in assay [4] and 0.154 in assay [10].

Values taken from PubChem BioAssay.
